Experimental data as given in PubChem BioAssay AID1159580 (chemical genetic matrix, 2015).
“And” between values parts separate entries of the source, which are not always exact repeats. Equal entries are not always repeated. Among all 5,500 compounds or so, about 2,000 (36%) were called active. Another 18% or so got no clear call; they are omitted. Cut-off read from the data, not from the text of the source: active = normalized growth mostly below about 0.91 (no sharp cut-off); inconclusive = no clear call, values can overlap the other calls; inactive = mostly above about 0.92. This is one part of the list.

Assay: chemical genetic growth profiling, strain panel (AID 1159580);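 note: tested at 20 µM; growth read once vehicle control cultures reached saturation at 30 °C; 1 = growth at the plate median or of vehicle wells; lower values mean less growth of the strain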
Details: S. cerevisiae deletion strains, growth OD

Measured: normalized growth

COc1cc(C)c2c(=O)cc(-c3ccccc3)oc2c1
inactive: locus YAL021C, strain ccr4, stronger effect = lower value 0.983 | locus YAL026C, strain drs2, stronger effect = lower value 0.922 | locus YBR009C, strain hhf1, stronger effect = lower value 0.946 | locus YBR021W, strain FUR4, stronger effect = lower value 0.921 | locus YBR171W, strain sec66, stronger effect = lower value 0.911 | locus YBR229C, strain ROT2, stronger effect = lower value 0.984 | locus YBR231C, strain swc5, stronger effect = lower value 0.925 | locus YBR279W, strain paf1, stronger effect = lower value 0.942 | locus YCL016C, strain dcc1, stronger effect = lower value 0.93 | locus YCL029C, strain bik1, stronger effect = lower value 0.968 | locus YCL061C, strain MRC1, stronger effect = lower value 0.927 | locus YCL069W, strain vba3, stronger effect = lower value 0.939 | locus YDL005C, strain med2, stronger effect = lower value 0.956 | locus YDL035C, strain GPR1, stronger effect = lower value 1.01 | locus YDL074C, strain BRE1, stronger effect = lower value 0.896 | locus YDL101C, strain DUN1, stronger effect = lower value 0.948 | locus YDL134C, strain PPH21, stronger effect = lower value 0.998 | locus YDL185W, strain tfp1, stronger effect = lower value 0.979 | locus YDL192W, strain arf1, stronger effect = lower value 0.966 | locus YDR001C, strain nth1, stronger effect = lower value 0.938 | locus YDR069C, strain doa4, stronger effect = lower value 0.941 | locus YDR101C, strain arx1, stronger effect = lower value 0.989 | locus YDR150W, strain NUM1, stronger effect = lower value 1.02 | locus YDR159W, strain sac3, stronger effect = lower value 0.9 | locus YDR162C, strain NBP2, stronger effect = lower value 0.996 | locus YDR195W, strain ref2 1 | locus YDR297W, strain sur2, stronger effect = lower value 0.927 | locus YDR318W, strain mcm21, stronger effect = lower value 0.968 | locus YDR334W, strain swr1, stronger effect = lower value 0.938 | locus YDR335W, strain msn5, stronger effect = lower value 0.942 | locus YDR388W, stronger effect = lower value 0.967 | locus YDR502C, strain sam2, stronger effect = lower value 0.977 | locus YEL037C, strain rad23, stronger effect = lower value 0.942 | locus YEL061C, strain CIN8 (second series), stronger effect = lower value 0.926 | locus YEL061C, strain CIN8, stronger effect = lower value 0.985 | locus YER015W, strain faa2, stronger effect = lower value 0.945 | locus YER016W, strain bim1, stronger effect = lower value 0.935 | locus YER110C, stronger effect = lower value 0.963 | locus YER111C, strain swi4, stronger effect = lower value 0.96 | locus YER155C, strain BEM2, stronger effect = lower value 0.973 | locus YER167W, strain BCK2, stronger effect = lower value 0.994 | locus YFR010W, strain ubp6, stronger effect = lower value 0.933 | locus YGL078C, strain dbp3, stronger effect = lower value 0.972 | locus YGL086W, strain mad1, stronger effect = lower value 0.973 | locus YGL173C, strain kem1, stronger effect = lower value 0.935 | locus YGL227W, strain vid30, stronger effect = lower value 0.924 | locus YGL248W, strain PDE1, stronger effect = lower value 0.955 | locus YGR078C, strain PAC10, stronger effect = lower value 0.955 | locus YGR135W, strain pre9, stronger effect = lower value 0.98 | locus YGR252W, strain gcn5, stronger effect = lower value 0.96 | locus YHR013C, strain ard1, stronger effect = lower value 0.904 | locus YHR027C, strain rpn1, stronger effect = lower value 0.94 | locus YHR030C, strain SLT2, stronger effect = lower value 0.995 and 0.867 | locus YHR079C, strain IRE1 (second series), stronger effect = lower value 0.974 | locus YHR079C, strain IRE1, stronger effect = lower value 0.868 | locus YHR094C, strain hxt1, stronger effect = lower value 0.965 | locus YHR129C, strain ARP1, stronger effect = lower value 0.976 | locus YHR200W, strain rpn10, stronger effect = lower value 0.963 | locus YIL066C, strain RNR3, stronger effect = lower value 0.996 | locus YIL073C, strain SPO22, stronger effect = lower value 0.949 | locus YIL125W, strain kgd1, stronger effect = lower value 0.964 | locus YIR030C, strain dcg1, stronger effect = lower value 0.958 | locus YJL092W, strain hpr5, stronger effect = lower value 0.923 | locus YJL115W, strain asf1, stronger effect = lower value 0.955 | locus YJL134W, strain LCB3, stronger effect = lower value 0.987 | locus YJL154C, strain vps35, stronger effect = lower value 0.942 | locus YJL168C, strain set2, stronger effect = lower value 0.969 | locus YJL187C, strain SWE1 (second series), stronger effect = lower value 0.954 | locus YJL187C, strain SWE1, stronger effect = lower value 0.933 | locus YJR043C, strain POL32, stronger effect = lower value 1.03 | locus YKL009W, strain mrt4, stronger effect = lower value 0.954 | locus YKL068W, stronger effect = lower value 0.966 | locus YKL085W, strain MDH1 (second series), stronger effect = lower value 0.965 | locus YKL085W, strain MDH1, stronger effect = lower value 0.965 | locus YKR001C, strain vps1, stronger effect = lower value 0.982 | locus YKR091W, strain srl3, stronger effect = lower value 0.934 | locus YLL001W, strain dnm1, stronger effect = lower value 0.932 | locus YLL026W, stronger effect = lower value 0.944 | locus YLL041C, strain sdh2, stronger effect = lower value 0.935 | locus YLR039C, strain RIC1, stronger effect = lower value 1.08 | locus YLR058C, strain SHM2, stronger effect = lower value 0.975 | locus YLR102C, strain apc9, stronger effect = lower value 0.974 | locus YLR258W, strain gsy2, stronger effect = lower value 0.921 | locus YLR262C, strain YPT6, stronger effect = lower value 1.05 | locus YLR268W, strain sec22, stronger effect = lower value 0.958 | locus YLR330W, strain CHS5, stronger effect = lower value 0.973 | locus YLR342W, strain FKS1 (second series), stronger effect = lower value 0.979 | locus YLR357W, strain rsc2, stronger effect = lower value 0.87 | locus YLR370C, strain arc18, stronger effect = lower value 0.945 | locus YLR371W, strain rom2, stronger effect = lower value 0.966 | locus YLR384C, strain iki3, stronger effect = lower value 0.925 | locus YLR418C, strain cdc73, stronger effect = lower value 0.843 | locus YML016C, strain PPZ1, stronger effect = lower value 0.972 | locus YML032C, strain rad52, stronger effect = lower value 0.968 | locus YML120C, strain ndi1, stronger effect = lower value 0.941 | locus YML124C, strain tub3, stronger effect = lower value 0.973 | locus YMR058W, strain fet3, stronger effect = lower value 0.917 | locus YMR078C, strain ctf18, stronger effect = lower value 0.952 | locus YMR125W, strain sto1, stronger effect = lower value 0.929 | locus YMR129W, stronger effect = lower value 0.937 | locus YMR223W, strain ubp8, stronger effect = lower value 0.967 | locus YMR231W, strain pep5, stronger effect = lower value 0.951 | locus YMR307W, strain GAS1, stronger effect = lower value 1.23 | locus YNL067W, strain RPL9B, stronger effect = lower value 0.964 | locus YNL209W, strain ssb2, stronger effect = lower value 0.961 | locus YNL233W, strain BNI4, stronger effect = lower value 0.952 | locus YNL248C, strain rpa49, stronger effect = lower value 0.912 | locus YNL250W, strain rad50, stronger effect = lower value 0.953 | locus YNL271C, strain bni1, stronger effect = lower value 0.944 | locus YNL298W, strain CLA4, stronger effect = lower value 0.953 | locus YNL307C, strain MCK1, stronger effect = lower value 0.918 | locus YNL322C, strain KRE1 (second series), stronger effect = lower value 0.932 | locus YNR049C, strain mso1, stronger effect = lower value 0.924 | locus YNR052C, strain pop2, stronger effect = lower value 0.958 | locus YOL006C, strain TOP1, stronger effect = lower value 0.686 | locus YOL012C, strain htz1 1.23 | locus YOL147C, strain pex11, stronger effect = lower value 0.97 | locus YOR001W, strain rrp6, stronger effect = lower value 0.932 | locus YOR061W, strain CKA2, stronger effect = lower value 0.979 | locus YOR069W, strain VPS5, stronger effect = lower value 0.979 | locus YOR070C, strain gyp1, stronger effect = lower value 0.93 | locus YOR080W, strain dia2, stronger effect = lower value 0.943 | locus YOR083W, strain WHI5, stronger effect = lower value 0.907 | locus YOR106W, strain vam3, stronger effect = lower value 0.896 | locus YOR136W, strain idh2, stronger effect = lower value 0.972 | locus YOR144C, strain elg1, stronger effect = lower value 0.968 | locus YOR316C, strain cot1, stronger effect = lower value 0.966 | locus YPL106C, strain sse1, stronger effect = lower value 0.852 | locus YPL240C, strain hsp82, stronger effect = lower value 0.934 | locus YPL256C, strain CLN2, stronger effect = lower value 0.872 | locus YPR119W, strain clb2, stronger effect = lower value 0.973 | locus YPR141C, strain kar3, stronger effect = lower value 0.954 | locus YPR163C, strain tif3, stronger effect = lower value 0.982 | locus YPR167C, strain met16, stronger effect = lower value 0.958 | strain wtn01, stronger effect = lower value 0.968
0.914 (inactive) and 0.876 (active): locus YJL095W, strain BCK1, stronger effect = lower value
active: locus YAL030W, strain snc1, stronger effect = lower value 0.928 | locus YBL061C, strain skt5, stronger effect = lower value 0.915 | locus YBR023C, strain chs3, stronger effect = lower value 0.913 | locus YCL011C, strain gbp2, stronger effect = lower value 0.891 | locus YCR088W, strain abp1, stronger effect = lower value 0.92 | locus YDL040C, strain nat1, stronger effect = lower value 0.93 | locus YDR137W, strain rgp1, stronger effect = lower value 0.762 | locus YDR392W, strain spt3, stronger effect = lower value 0.47 | locus YEL003W, strain gim4, stronger effect = lower value 0.893 | locus YER155C, strain BEM2 (second series), stronger effect = lower value 0.505 | locus YGL167C, strain pmr1, stronger effect = lower value 0.913 | locus YGL240W, strain doc1, stronger effect = lower value 0.856 | locus YGL253W, strain hxk2, stronger effect = lower value 0.909 | locus YHR142W, strain chs7, stronger effect = lower value 0.73 | locus YJL095W, strain BCK1 (second series), stronger effect = lower value 0.919 | locus YJL129C, strain trk1, stronger effect = lower value 0.833 | locus YJL164C, strain tpk1, stronger effect = lower value 0.909 | locus YJL166W, strain qcr8, stronger effect = lower value 0.893 | locus YJR066W, strain TOR1, stronger effect = lower value 0.814 | locus YKL160W, strain elf1, stronger effect = lower value 0.884 | locus YKR026C, strain gcn3, stronger effect = lower value 0.92 | locus YLR027C, strain aat2, stronger effect = lower value 0.917 | locus YLR113W, strain HOG1, stronger effect = lower value 0.721 | locus YLR221C, strain rsa3, stronger effect = lower value 0.887 | locus YLR262C, strain YPT6 (second series), stronger effect = lower value 0.757 | locus YLR320W, strain mms22, stronger effect = lower value 0.728 | locus YLR342W, strain FKS1, stronger effect = lower value 0.901 | locus YMR205C, strain PFK2, stronger effect = lower value 0.791 | locus YNL071W, strain lat1, stronger effect = lower value 0.687 | locus YNL183C, strain NPR1, stronger effect = lower value 0.796 | locus YOR184W, strain ser1, stronger effect = lower value 0.866 | locus YOR231W, strain MKK1, stronger effect = lower value 0.857 | locus YOR265W, strain rbl2, stronger effect = lower value 0.922 | locus YOR270C, strain vph1, stronger effect = lower value 0.701 | locus YOR290C, strain snf2, stronger effect = lower value 0.82 | locus YPL051W, strain arl3, stronger effect = lower value 0.904 | locus YPL078C, strain atp4, stronger effect = lower value 0.886
